Bioassay records: PubChem, National Center for Advancing Translational Sciences (NCATS)
Only some compounds are listed: those with a hit (about 2.4% of all), similar ones and a draw of the others.
POLH inh = qHTS for Inhibitors of Polymerase Eta. 390,000 tested, 1.2% active. DNA polymerase eta (Homo sapiens), Q9Y253. Potency, µM (series often up to 114 µM), hits mostly inhibitors. AID 588591, 2011. recombinant Pol eta, fluorescent DNA replication assay
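Pol eta at 10 nM preincubated with compounds 15 min at room temperature; reaction started with fluorescent substrate (50 nM final) and read kinetically at 0 and 10 min.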
POLK inh = qHTS for Inhibitors of Polymerase Kappa; 400,000 tested, 0.53% active; Potency, µM (series often up to 107 µM), usual class: inhibitors; purified Pol kappa, fluorescent DNA synthesis assay, 10 min; DNA polymerase kappa (Homo sapiens), Q9UBT6
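Readout: fluorescence, taken kinetically at 0 and 10 min. Conditions: 10 nM Pol kappa, 15 min RT compound preincubation, 50 nM substrate final. Controls: enzyme-free buffer wells.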
Pol beta inh = qHTS Assay for Inhibitors of DNA Polymerase Beta | P06746 | 340,000 tested, 1.3% active | AID 485314, 2010 | Potency, µM (top dose mostly 114 µM), actives largely listed as inhibitors | Pol beta primer extension/strand displacement, fluorescence kinetic
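Enzyme-only controls used 10 nM Pol beta; buffer lacking enzyme served as negative control. Compound preincubated 15 min, then 50 nM substrate added; 0 and 10 min reads at room temperature.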
POLI inh = qHTS for Inhibitors of Polymerase Iota. Potency, µM (top dose mostly 115 µM), usual class: inhibitors. 390,000 tested, 1% active. Pol iota fluorescent replication assay, 10 min. AID 588590, 2011
Target sequence (Q9UNA4 whole entry, looked up): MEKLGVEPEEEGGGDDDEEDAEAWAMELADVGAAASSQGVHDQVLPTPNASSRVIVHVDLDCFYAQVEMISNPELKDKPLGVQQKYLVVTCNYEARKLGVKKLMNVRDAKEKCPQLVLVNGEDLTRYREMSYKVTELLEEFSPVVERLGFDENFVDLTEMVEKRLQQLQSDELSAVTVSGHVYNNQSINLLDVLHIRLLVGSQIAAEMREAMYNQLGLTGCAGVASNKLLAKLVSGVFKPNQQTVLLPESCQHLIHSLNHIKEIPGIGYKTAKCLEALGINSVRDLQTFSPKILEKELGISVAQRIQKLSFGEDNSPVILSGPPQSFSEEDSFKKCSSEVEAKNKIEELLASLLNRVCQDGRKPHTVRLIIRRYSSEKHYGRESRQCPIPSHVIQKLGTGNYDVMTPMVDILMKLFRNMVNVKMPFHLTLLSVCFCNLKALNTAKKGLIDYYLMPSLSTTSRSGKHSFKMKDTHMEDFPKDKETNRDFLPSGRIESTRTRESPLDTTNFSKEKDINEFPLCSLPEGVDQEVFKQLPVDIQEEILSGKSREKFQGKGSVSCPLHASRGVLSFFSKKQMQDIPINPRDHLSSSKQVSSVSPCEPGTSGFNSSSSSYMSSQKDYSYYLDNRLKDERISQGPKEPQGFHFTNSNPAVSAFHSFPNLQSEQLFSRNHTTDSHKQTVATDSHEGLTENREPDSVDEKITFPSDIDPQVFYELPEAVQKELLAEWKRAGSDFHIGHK
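Fluorescent replication assay read twice, at 0 min and 10 min after adding 50 nM (final) substrate. Enzyme (10 nM) and compounds were first incubated 15 min at room temperature; enzyme-free buffer wells were negative controls.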
TDP1 inh = qHTS Assay for Inhibitors of Tyrosyl-DNA Phosphodiesterase (TDP1) | recombinant TDP1, AlphaScreen DNA substrate cleavage | Potency, µM (titrated, usually from 130 µM), actives largely listed as inhibitors | AID 485290, 2010 | 350,000 tested, 0.28% active; note: nearly all actives have a fitted effect of over 40% in size
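Tdp1 1 nM final; 15 min RT w/ cpd; substrate 15 nM, 5 min; beads 10 ug/ml, 10 min; AlphaScreen read. Neg ctrl: no enzyme.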
Each line names hits and unclear results; the compound was inactive in the other large screens. Calls come from the whole dose curve; as a rule, active = well fitted curve in the direction sought with a large enough effect; inconclusive = small, poorly fitted or top-dose-only effect, or another doubt; inactive = no such curve, though single readings can be large; an effect the other way counts as inactive or inconclusive.

Cc1nc(C)c(-c2ccc(SCC(=O)Nc3ccc(Br)cc3)nn2)s1	Pol beta inh inconclusive
O=C(c1ccco1)[C@@H]1[C@@H]2C(=O)N(c3ccccc3)C(=O)[C@@H]2C2c3ccccc3C=CN21 (some centres undefined)	POLH inh inconclusive, POLI inh 12.6µM
Cc1ccc(-c2csc3nnc(SCC(=O)Nc4nsc(-c5ccccc5)n4)n23)cc1	none
Cc1ccc(CC#N)c(-c2c(CC#N)ccc(C)c2C)c1C	none (no result: POLK inh, Pol beta inh, POLI inh, TDP1 inh)
Cc1nc2ccccn2c1C(=O)N/N=C/c1ccc([N+](=O)[O-])cc1	none (no result: TDP1 inh)
Cc1ccc(-c2nnn(CC(=O)Nc3ccc4nn(-c5ccccc5)nc4c3)n2)o1	Pol beta inh 22µM
CCOc1ccc2nc3cc(NCc4ccc(OC)cc4)ccc3c(N)c2c1	POLH inh 79µM, Pol beta inh 28µM (no result: TDP1 inh)
COc1cccc(NC(=O)Cn2c(=O)n(CCc3cccc(C)c3)c(=O)c3ccccc32)c1	POLI inh 89.1µM
Cc1ccc(C(C)C)c(OCCSc2nc(-c3ccccc3F)nc3cc(=O)[nH]n23)c1	POLH inh inconclusive, Pol beta inh 15.8µM, POLI inh inconclusive (no result: TDP1 inh)
CC(C)N(Cc1ccccc1)C(=O)Cn1ncc2c([nH]c3ccccc32)c1=O	none
CC(=O)Oc1ccc(Cl)cc1/C=C/c1ccc2ccccc2n1	none (no result: TDP1 inh)
CCc1ccc(CN(Cc2ccco2)c2cnc(S(C)(=O)=O)nc2C(=O)Nc2cccc(C)c2)cc1	none
O=C1NN(c2ccc(F)cc2)C(=O)/C1=C\C=C\c1ccco1	POLH inh inconclusive, POLK inh inconclusive, Pol beta inh inconclusive, POLI inh inconclusive
COC(=O)c1ccccc1NC(=O)/C=C/c1ccco1	POLH inh 18µM, POLI inh inconclusive
O=c1[nH]c(CSc2nc3ccccc3s2)nc2ccccc12	none
COc1ccc(/C=N/N=C2/NC(=O)C(CC(=O)O)S2)cc1OCc1ccc(Cl)cc1Cl (centres undefined)	POLH inh inconclusive, TDP1 inh 70.8µM
CCOc1ccc(N=Cc2c(C)[nH]n(-c3nc4ccccc4[nH]3)c2=O)cc1	POLH inh 16µM, POLK inh inconclusive, Pol beta inh 22µM, TDP1 inh 50µM
CCOC(=O)c1c(C)c(-c2ccccc2)n(CC(=O)NC(CC)Cc2ccccc2)c1C (centres undefined)	none
CCc1ccccc1NC(=O)Cn1nnc(C(=O)NCc2cccc(OC)c2)c1N	Pol beta inh inconclusive, POLI inh inconclusive
COc1cccc(NC(=O)N(Cc2c[nH]c3ccccc23)C2CCCCCC2)c1	Pol beta inh inconclusive
CN1C2CCC1/C(=C\c1ccc(F)cc1)C(=O)/C2=C/c1ccc(F)cc1	none
Cc1cccc(C(=O)OCC(=O)NCc2cccs2)c1	none
CC(C)CC[n+]1ccn(-c2nc3ccccc3nc2[N-]S(=O)(=O)c2ccccc2)c1	Pol beta inh 79.4µM (no result: TDP1 inh)
CC(=O)Nc1cc(O)c2nonc2c1O	none (no result: POLH inh, Pol beta inh)
COc1cccc(CNC(=O)c2nnn(CC(=O)Nc3ccc(C)c(C)c3)c2N)c1	POLH inh inconclusive, Pol beta inh 25.1µM, POLI inh inconclusive
Cc1cc(C)cc(NC(=O)c2ccc([N+](=O)[O-])o2)c1	none
CCOc1ccc(C(=O)OCC(=O)NCc2ccco2)cc1OCC	POLH inh inconclusive, POLK inh inconclusive, Pol beta inh 20µM, POLI inh inconclusive (no result: TDP1 inh)
O=C(COc1cccc([N+](=O)[O-])c1)N/N=C/c1ccco1	POLH inh inconclusive, POLI inh 28µM
COCCCN1C(=O)C2C(C(=O)Nc3cc(C)cc(C)c3)C3C=CC2(O3)C1C(=O)NC1CCCCC1 (centres undefined)	POLH inh 22µM, POLI inh 13µM
Cc1oc2ncn(CC(C)C)c(=O)c2c1C(=O)NCCCN1CCCCC1	none
CC(C)c1ccc(/C=C2\C(=N)N3N=C(CC(=O)N4CCCCC4)SC3=NC2=O)cc1	POLK inh inconclusive, POLI inh 20µM
